Measurements reported in PubChem BioAssay AID1159580 (chemical genetic matrix, 2015).
In all, about 5,500 compounds went through this assay and about 2,000 (36%) were called active. Not shown: some 18% with an inconclusive outcome. Cut-off read from the data, not from the text of the source: active = normalized growth mostly below about 0.91 (no sharp cut-off); inconclusive = no clear call, values can overlap the other calls; inactive = mostly above about 0.92. The list shows a part of the results.

Assay: chemical genetic growth profiling, strain panel (AID 1159580);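 note: tested at 20 µM; growth read once vehicle control cultures reached saturation at 30 °C; 1 = growth at the plate median or of vehicle wells; lower values mean less growth of the strain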
Settings: growth OD
[1] = S. cerevisiae deletion strains, locus YAL013W, strain DEP1, hits give low values
[2] = S. cerevisiae deletion strains, locus YBR229C, strain ROT2, hits give low values
[3] = S. cerevisiae deletion strains, locus YDL101C, strain DUN1, hits give low values
[4] = S. cerevisiae deletion strains, locus YDR150W, strain NUM1, hits give low values
[5] = S. cerevisiae deletion strains, locus YEL061C, strain CIN8, hits give low values
[6] = S. cerevisiae deletion strains, locus YGR078C, strain PAC10, hits give low values
[7] = S. cerevisiae deletion strains, locus YHR030C, strain SLT2, hits give low values
[8] = S. cerevisiae deletion strains, locus YJR043C, strain POL32, hits give low values
[9] = S. cerevisiae deletion strains, locus YJR075W, strain HOC1, hits give low values
[10] = S. cerevisiae deletion strains, locus YLR039C, strain RIC1, hits give low values
[11] = S. cerevisiae deletion strains, locus YLR262C, strain YPT6, hits give low values
[12] = S. cerevisiae deletion strains, locus YMR263W, strain SAP30, hits give low values
[13] = S. cerevisiae deletion strains, locus YMR307W, strain GAS1, hits give low values
[14] = S. cerevisiae deletion strains, locus YNL153C, strain GIM3, hits give low values
[15] = S. cerevisiae deletion strains, locus YNL322C, strain KRE1, hits give low values
[16] = S. cerevisiae deletion strains, locus YOL006C, strain TOP1, hits give low values
[17] = S. cerevisiae deletion strains, locus YPL055C, strain LGE1, hits give low values
[18] = S. cerevisiae deletion strains, locus YPL241C, strain CIN2, hits give low values

Measured: normalized growth

Cc1oc(S(=O)(=O)N(C)C)cc1C(=O)O
inactive: [1] 1.03 | [2] 1 | [3] 0.952 | [4] 1 | [5] 1.02 | [6] 1.01 | [7] 1.06 | S. cerevisiae deletion strains, locus YHR087W, strain rtc3, hits give low values 1.03 | S. cerevisiae deletion strains, locus YJL187C, strain SWE1, hits give low values 0.997 | [8] 0.987 | [9] 1 | [10] 1.07 | S. cerevisiae deletion strains, locus YLR058C, strain SHM2 (second series), hits give low values 1 | S. cerevisiae deletion strains, locus YLR085C, strain ARP6, hits give low values 1.08 | [11] 1.01 | S. cerevisiae deletion strains, locus YML094W, strain GIM5, hits give low values 1.06 | S. cerevisiae deletion strains, locus YMR219W, strain ESC1, hits give low values 1.01 | [12] 0.985 | [13] 0.976 | [14] 1.01 | S. cerevisiae deletion strains, locus YNL298W, strain CLA4 (second series), hits give low values 1 | [15] 1 | S. cerevisiae deletion strains, locus YNR030W, strain Alg12, hits give low values 1.02 | [16] 1.06 | [17] 1.08 | [18] 1.09 | S. cerevisiae deletion strains, locus YPR135W, strain CTF4, hits give low values 1.34

O=C(CCCCCCCCCCCCC1CCCC1)Nc1ccc(S(=O)(=O)c2ccc(NC(=O)CCCCCCCCCCCCC3CCCC3)cc2)cc1
inactive: [1] 1.01 | S. cerevisiae deletion strains, locus YBR021W, strain FUR4, hits give low values 1.04 | [2] 1.02 | S. cerevisiae deletion strains, locus YCL029C, strain bik1, hits give low values 0.992 | S. cerevisiae deletion strains, locus YDL035C, strain GPR1, hits give low values 1.02 | S. cerevisiae deletion strains, locus YDL074C, strain BRE1, hits give low values 1.07 | [3] 1.03 | S. cerevisiae deletion strains, locus YDL134C, strain PPH21, hits give low values 1.03 | S. cerevisiae deletion strains, locus YDL185W, strain tfp1, hits give low values 1.01 | S. cerevisiae deletion strains, locus YDL192W, strain arf1, hits give low values 0.997 | S. cerevisiae deletion strains, locus YDR101C, strain arx1, hits give low values 0.989 | [4] 1.02 | S. cerevisiae deletion strains, locus YDR162C, strain NBP2, hits give low values 1.03 | S. cerevisiae deletion strains, locus YDR318W, strain mcm21, hits give low values 0.989 | S. cerevisiae deletion strains, locus YDR388W, hits give low values 0.983 | S. cerevisiae deletion strains, locus YDR502C, strain sam2, hits give low values 1 | [5] 1.02 | S. cerevisiae deletion strains, locus YER110C, hits give low values 0.99 | S. cerevisiae deletion strains, locus YER155C, strain BEM2, hits give low values 1.02 | S. cerevisiae deletion strains, locus YER167W, strain BCK2, hits give low values 1.03 | S. cerevisiae deletion strains, locus YGL078C, strain dbp3, hits give low values 0.992 | S. cerevisiae deletion strains, locus YGL086W, strain mad1, hits give low values 1 | S. cerevisiae deletion strains, locus YGL248W, strain PDE1, hits give low values 1.03 | [6] 1.03 | S. cerevisiae deletion strains, locus YGR135W, strain pre9, hits give low values 1.01 | S. cerevisiae deletion strains, locus YGR229C, strain SMI1, hits give low values 1.03 | S. cerevisiae deletion strains, locus YGR252W, strain gcn5, hits give low values 0.984 | [7] 1.02 | S. cerevisiae deletion strains, locus YHR079C, strain IRE1 (second series), hits give low values 0.99 | S. cerevisiae deletion strains, locus YHR094C, strain hxt1, hits give low values 0.996 | S. cerevisiae deletion strains, locus YHR129C, strain ARP1, hits give low values 1.02 | S. cerevisiae deletion strains, locus YHR200W, strain rpn10, hits give low values 0.998 | S. cerevisiae deletion strains, locus YIL066C, strain RNR3, hits give low values 1.02 | S. cerevisiae deletion strains, locus YIL073C, strain SPO22, hits give low values 0.99 | S. cerevisiae deletion strains, locus YIL125W, strain kgd1, hits give low values 1 | S. cerevisiae deletion strains, locus YIR030C, strain dcg1, hits give low values 0.99 | S. cerevisiae deletion strains, locus YJL095W, strain BCK1, hits give low values 1.04 | S. cerevisiae deletion strains, locus YJL134W, strain LCB3, hits give low values 1.02 | S. cerevisiae deletion strains, locus YJL168C, strain set2, hits give low values 1 | S. cerevisiae deletion strains, locus YJL187C, strain SWE1 (second series), hits give low values 1.02 | [8] 1.03 | [9] 1.03 | S. cerevisiae deletion strains, locus YKL009W, strain mrt4, hits give low values 0.991 | S. cerevisiae deletion strains, locus YKL068W, hits give low values 1 | S. cerevisiae deletion strains, locus YKL085W, strain MDH1 (second series), hits give low values 1 | S. cerevisiae deletion strains, locus YKL085W, strain MDH1, hits give low values 1 | S. cerevisiae deletion strains, locus YKL190W, strain CNB1, hits give low values 1.02 | S. cerevisiae deletion strains, locus YKR001C, strain vps1, hits give low values 0.991 | [10] 1.04 | S. cerevisiae deletion strains, locus YLR058C, strain SHM2, hits give low values 1.02 | S. cerevisiae deletion strains, locus YLR102C, strain apc9, hits give low values 0.989 | [11] 1.03 | S. cerevisiae deletion strains, locus YLR268W, strain sec22, hits give low values 0.997 | S. cerevisiae deletion strains, locus YLR330W, strain CHS5, hits give low values 1.02 | S. cerevisiae deletion strains, locus YLR342W, strain FKS1 (second series), hits give low values 1.03 | S. cerevisiae deletion strains, locus YLR371W, strain rom2, hits give low values 1 | S. cerevisiae deletion strains, locus YLR418C, strain cdc73, hits give low values 1 | S. cerevisiae deletion strains, locus YML016C, strain PPZ1, hits give low values 1.03 | S. cerevisiae deletion strains, locus YML032C, strain rad52, hits give low values 1 | S. cerevisiae deletion strains, locus YML124C, strain tub3, hits give low values 0.99 | S. cerevisiae deletion strains, locus YMR078C, strain ctf18, hits give low values 0.988 | S. cerevisiae deletion strains, locus YMR223W, strain ubp8, hits give low values 0.989 | [12] 1.04 | [13] 0.981 | S. cerevisiae deletion strains, locus YNL067W, strain RPL9B, hits give low values 1.04 | S. cerevisiae deletion strains, locus YNL128W, strain TEP1, hits give low values 1.04 | [14] 1.02 | S. cerevisiae deletion strains, locus YNL233W, strain BNI4, hits give low values 1.03 | S. cerevisiae deletion strains, locus YNL250W, strain rad50, hits give low values 1 | S. cerevisiae deletion strains, locus YNL271C, strain bni1, hits give low values 0.998 | S. cerevisiae deletion strains, locus YNL298W, strain CLA4, hits give low values 1.01 | S. cerevisiae deletion strains, locus YNL307C, strain MCK1, hits give low values 0.99 | [15] 1.02 | S. cerevisiae deletion strains, locus YNR052C, strain pop2, hits give low values 0.993 | [16] 1.14 | S. cerevisiae deletion strains, locus YOL012C, strain htz1 0.857 | S. cerevisiae deletion strains, locus YOL147C, strain pex11, hits give low values 0.992 | S. cerevisiae deletion strains, locus YOR061W, strain CKA2, hits give low values 1.02 | S. cerevisiae deletion strains, locus YOR069W, strain VPS5, hits give low values 1.01 | S. cerevisiae deletion strains, locus YOR136W, strain idh2, hits give low values 0.994 | S. cerevisiae deletion strains, locus YOR144C, strain elg1, hits give low values 0.993 | S. cerevisiae deletion strains, locus YOR184W, strain ser1, hits give low values 0.99 | S. cerevisiae deletion strains, locus YOR316C, strain cot1, hits give low values 0.998 | [17] 1.05 | [18] 1.01 | S. cerevisiae deletion strains, locus YPR119W, strain clb2, hits give low values 0.984 | S. cerevisiae deletion strains, locus YPR141C, strain kar3, hits give low values 0.996 | S. cerevisiae deletion strains, locus YPR163C, strain tif3, hits give low values 0.993 | S. cerevisiae deletion strains, locus YPR167C, strain met16, hits give low values 0.997 | S. cerevisiae deletion strains, strain wtn01, hits give low values 0.997 | S. cerevisiae strains, strain wild type, hits give low values 1.01
